For 44 compounds, inhibition results are on record in PubChem BioAssay AID602396 (The Scripps Research Institute Molecular Screening Center, 2012).

About 460 (0.13%) of roughly 360,000 compounds were called active. What follows is part of a selection rich in actives, with near analogues and random picks from the rest. Unmarked numbers belong to inactive results.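 Rule for the calls: active = inhibition above the mean inhibition of all tested compounds plus 3 SD (cut at about 73% in these data); inactive = the rest.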

Sequence of Nuclear receptor subfamily 5 group A member 2 (Homo sapiens) (O00482 whole entry, looked up): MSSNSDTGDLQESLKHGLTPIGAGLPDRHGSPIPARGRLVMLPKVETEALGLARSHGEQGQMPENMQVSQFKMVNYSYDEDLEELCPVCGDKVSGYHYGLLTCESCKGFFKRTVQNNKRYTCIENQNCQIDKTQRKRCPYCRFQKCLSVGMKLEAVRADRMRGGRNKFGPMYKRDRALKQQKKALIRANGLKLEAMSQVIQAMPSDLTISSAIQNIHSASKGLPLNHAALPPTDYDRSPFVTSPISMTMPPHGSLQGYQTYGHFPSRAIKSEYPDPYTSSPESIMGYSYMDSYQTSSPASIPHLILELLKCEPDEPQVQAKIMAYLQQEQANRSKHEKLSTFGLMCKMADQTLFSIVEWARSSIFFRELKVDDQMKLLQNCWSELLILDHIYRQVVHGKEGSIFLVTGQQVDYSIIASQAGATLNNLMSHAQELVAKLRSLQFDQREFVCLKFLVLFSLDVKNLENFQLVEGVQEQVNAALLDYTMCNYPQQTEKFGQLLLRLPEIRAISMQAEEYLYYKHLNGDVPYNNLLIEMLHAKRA

This assay concerns the target Nuclear receptor subfamily 5 group A member 2 (Homo sapiens) (UniProt O00482). The experiment in a line: reduction of NR5A2-driven StAR reporter activity – cell-based, luminescence, HEK293T, StAR-luciferase reporter, primary screen (AID 602396).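 Note: 0% = DMSO wells and 100% = reporter-only cells lacking LRH-1.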 The note with it: LRH-1 transfected, 24 h, at 3.6 µM, stronger effect = higher value.
As for `CCN(CC)S(=O)(=O)c1ccc(OC)c(NC(=O)CCc2c(C)noc2C)c1`, the inhibition was 8.03%.
As to `CCCCCN(C(=O)NC(=O)Nc1cccc(C)c1C)S(C)(=O)=O`, the inhibition is -7.26%.
As for `CC1(C)CC(=O)C=C(c2ccc3ncccc3c2)C1`, the inhibition is 47.8%.
In the case of `CN(C)S(=O)(=O)c1ccc(Oc2ccc(S(=O)(=O)N(C)C)cc2)cc1` it was 26%; in that of `C=CCn1c2ccccc2c2nnc(SCc3[nH]c(=O)[nH]c3C(=O)CCCCC(=O)OCC)nc21`, 9.39%.
Regarding `COCCN(C(=O)C(C)N1C(=O)c2ccccc2C1=O)c1c(N)n(CC(C)C)c(=O)[nH]c1=O` (centres undefined), the inhibition is -4.66%.
The same measure for `CCOC(=O)CSC1=N/C(=C/c2ccc(-n3cncn3)cc2)C(=O)N1C(C)=O`: 11.2%; for `NS(=O)(=O)c1ccc(NC(=O)/C=C/c2ccccc2Cl)cc1`: -11.9%; for `COC(=O)C1=NN(c2ccccc2)C2C(=O)N(c3ccccc3OC)C(=O)C12` (centres undefined): 10%.
With `COc1ccc(Cl)cc1NS(=O)(=O)c1cccc(C(=O)NCC2CCCO2)c1` (centres undefined), the inhibition is 10.9%.
The same measure for `CCOC(=O)C(C)Oc1cccc2c(=O)n(CC(=O)NCCc3ccc(OC)c(OC)c3)ccc12` (centres undefined): 3.91%.
On to `N=c1ccn(CC(=O)NC(N)=O)c2ccccc12`, for which the inhibition was 19.2%.
Turning to `CC[C@@H]1CC2=C(C(=O)OC(C)(C)O2)[C@@H](CC)O1`, the inhibition is 13.2%.
`[2H]C(CCOS(N)(=O)=O)c1ccccc1` (centres undefined): the inhibition is 3.1%.
In the case of `COc1ccc(C2CC(=O)Oc3ccc(C(C)(C)C)cc32)cc1` (centres undefined) it was 21.2%.
In the case of `COCc1cc(C)n(CC(=O)NCC2CCCO2)c(=O)c1C#N` (centres undefined), the inhibition was -7.89%.
The same measure for `Cc1cccc(C(=O)C(O)(c2ccccc2)C2CCCCC2=O)c1` (centres undefined): -15.3%; for `CCc1c(O)cc2n(c1=O)-c1ccccc1C2(C)C`: 6.01%; for `O=C(COC(=O)Cc1ccc(Br)cc1)Nc1c(F)c(F)c(F)c(F)c1F`: 1.54%.
The same measure for `COC1=CC(=O)OC(C)(c2ccccc2)C1` (centres undefined): -28%; for `COc1ccccc1N1CCN(CC(=O)NCCc2ccc(S(N)(=O)=O)cc2)CC1`: 16.7%.
In the case of `C[n+]1cc(-c2ccccc2)oc1-c1ccccc1` it was -30.6%.
Turning to `COc1ccc(OCCn2ccnc2C)cc1`, the inhibition was 10.9%.
The same measure for `CC[C@H]1CN2CCc3cc(OC)c(OC)cc3[C@@H]2C[C@@H]1C[C@H]1NCCc2cc(OC)c(OC)cc21`: 103% (active).
In the case of `OCC(O)CN(c1ccccc1)c1ccccc1` (centres undefined) it was 9.64%; in that of `Cc1cnc(C(=O)Oc2cccc(Cl)c2Cl)cn1`, 10.5%; in that of `Cc1ccc(/C=C/C(=O)OCC(=O)Nc2cccnc2Cl)cc1`, -17.1%.
The same measure for `CCn1c(C)nc2c1C(=O)c1ccccc1C2=O`: -4.55%; for `Cc1ccc(S(=O)(=O)N2C3C=CC(C3)C2C(=O)O)cc1` (centres undefined): -13.6%.
In the case of `O=C(O)C(NS(=O)(=O)c1cccc2nsnc12)c1ccccc1` (centres undefined), the inhibition was -4.31%.
As for `COc1cc(S(=O)(=O)N2CCN(C(=O)C3CC3)CC2)ccc1NC(C)=O`, the inhibition is 9.23%.
The same measure for `O=C(NCCCn1ccnc1)C(=O)c1cn(CC(=O)N2CCCCCC2)c2ccccc12`: 9.94%.
As for `N#Cc1ccc(CN2CCN(CC(=O)Nc3ccccc3C(=O)NC3CC3)CC2)cc1`, the inhibition is 9.21%.
`O=C(NNC(=O)c1cnccc1C(F)(F)F)c1ccc(Cl)cc1`: the inhibition is -7.32%.
As for `Cc1nc(COc2cc3oc(=O)cc(C)c3cc2Cl)cs1`, the inhibition was -10.4%.
The same measure for `CCCCN(C=O)c1c(CC)nc2c(OCCC3CCCCC3)cccn12`: -7.2%; for `Cc1cccc2cc(CN(C(=O)c3cccs3)c3ccccc3)c(=O)[nH]c12`: -23.1%.
Take `COCCCN1C(=O)C(=O)/C(=C(/O)c2ccc(S(=O)(=O)N3CCOCC3)cc2)C1c1ccc(F)cc1` (centres undefined): the inhibition was 9.93%.
Turning to `Cc1cc(C)cc(NS(=O)(=O)c2ccc(Oc3ncc(C(F)(F)F)cc3Cl)cc2)c1`, the inhibition is 3.47%.
Turning to `CC(C)Nc1nc(NCCOc2ccccc2Cl)c2sccc2n1`, the inhibition is 18.8%.
The same measure for `O=C(CN(Cc1ccccc1)C(=O)c1ccc2c(c1)OCCO2)NCc1ccc2c(c1)OCO2`: 4.07%.
Regarding `O=C(c1cc2ccccc2o1)N1CCN(S(=O)(=O)c2ccc(Cl)s2)CC1`, the inhibition was -4.99%.
As to `Cc1ccn2c(=O)nc(SCC(=O)NCc3ccc4c(c3)OCO4)nc2c1`, the inhibition is -9.89%.
As for `O=C(Nc1cc(-c2ccccc2)nn1-c1ccccc1F)c1ccc([N+](=O)[O-])cc1`, the inhibition is -5.47%.
